# From PubChem BioAssay AID1725 (National Center for Advancing Translational Sciences (NCATS), 2009)
# Some of the results follow. Results filed as inconclusive are left out. Values without a mark were called inactive. Activity calls are given as the source filed them. Calls come from the whole dose curve; as a rule, active = well fitted inhibition curve with a large enough effect; inconclusive = small, poorly fitted or top-dose-only effect, or effect the other way; inactive = no such curve, though single readings can be large or run the other way.
# Assay: Confirmation Concentration-Response Assay for Inhibitors of the ERK Signaling Pathway using a Homogeneous Screening Assay; Stimulation with EGF
# Conditions: HEK293 EGF-stimulated ERK phosphorylation, AlphaScreen; series mostly up to 57.5 µM; activity change, negative = inhibition: at the top concentration
# Excerpt: qHTS Assay for Inhibitors of the ERK Signaling Pathway using a Homogeneous Screening Assay
# NIH Chemical Genomics Center [NCGC]
# NIH Molecular Libraries Screening Centers Network [MLSCN]
# Assay Submitter (PI): Dr. Wei Zheng, NCGC/NIH
# The Ras/extracellular-signal-regulated kinase (ERK) mitogen activated protein (MAP) kinase signaling pathway (ERK1/2 cascade) plays is a key role in transmitting signals from the cell surface to the nucleus (Nishida and Gotoh 1993; Chang and Karin, 2001). The cascade is initiated by the small G-protein Ras, which recruits Raf […], where activation occurs. Alternatively, this pathway can be activated by elevating intracellular cAMP.
# Activation of the ERK pathway is essential in increased cell division and cell survival. Sustained and constitutive activation of the ERK pathway, however, has been linked to uncontrolled cell proliferation, increased cell survival, and tumor progression. Thus, the ERK has been as an attractive target for cancer chemotherapy in the past few years (Sebolt-Leopold and Herrera, 2004). Given its physiological and pathological importance, assessment of ERK phosphorylation has been broadly performed in both basic research and drug discovery. Most assays for the measurement of ERK phosphorylation use the antibody-based detection methods, such as western blot and ELISA. These assays require multiple reagent additions with cell wash steps and are not suitable for high-throughput screening.
# The current cell-based ERK phosphorylation assay was performed using AlphaScreen platform. AlphaScreen is a two bead-based proximity-dependent chemical energy transfer luminescent assay platform. […]
# HEK293 cells stably expressing type-1 vasopressin receptor (V1b) were maintained in DMEM medium (Invitrogen, Carlsbad, CA) at 37C under a humidified atmosphere containing 5% CO2 and 95% air. […] The ERK phosphorylation in cells was determined using an AlphaScreen assay kit provided by PerkinElmer. […] AC50 values were determined from concentration-response data modeled with the standard Hill equation. […]
SMILES,Potency,"activity change, negative = inhibition"
CN(C)c1cc2c(Nc3ccc4c(cnn4Cc4ccccc4)c3)ncnc2cn1,2.82 µM (active),
CCCNc1ncnc2sc(C)c(C)c12,,-8.99%
CN(C)c1ccc(Nc2c3c4c(cccc4n(C)c2=O)C(=O)c2ccccc2-3)cc1,11.2 µM (active),
